Screens (PubChem)
MT1-MMP txn act = MT1-MMP promoter reporter activation – cell-based, luciferase luminescence, primary screen; HT1080 MT1-MMP promoter luciferase reporter, overnight; hits give high values; activation factor at 10 µM; 0.16% of 86,000 active;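 active = activation factor of at least 2 for MT1-MMP transcription at 10 µM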
Smad3 inh = Smad3/FoxH1 peptide binding inhibitors, primary screen, biochemical, TR-FRET | inhibition, % at 25 µM | TR-FRET Smad3/Dy647-FoxH1 peptide binding, europium anti-His | Mothers against decapentaplegic homolog 3 (Homo sapiens), P84022 | 0.29% of 88,000 active;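 active = compounds that reduce the energy-transfer binding signal between the protein and its labelled peptide by more than half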;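 also: 0% = Smad3 plus labelled peptide maximal FRET and 100% = peptide-only background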
S1P2 antag = human S1P2 receptor antagonists, primary screen, cell-based. 0.21% of 97,000 active. Sphingosine 1-phosphate receptor 2 (Homo sapiens), O95136. cell-based S1P2 antagonist assay, inhibition at 5 uM. inhibition, % at 5 µM. AID 736, 2007; in the data active = inhibition above about 45%;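 also: CRE beta-lactamase reporter cells expressing human S1P2 stimulated with S1P; 0% = agonist at EC80 alone and 100% = agonist plus reference antagonist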
Target sequence (O95136 whole entry, looked up): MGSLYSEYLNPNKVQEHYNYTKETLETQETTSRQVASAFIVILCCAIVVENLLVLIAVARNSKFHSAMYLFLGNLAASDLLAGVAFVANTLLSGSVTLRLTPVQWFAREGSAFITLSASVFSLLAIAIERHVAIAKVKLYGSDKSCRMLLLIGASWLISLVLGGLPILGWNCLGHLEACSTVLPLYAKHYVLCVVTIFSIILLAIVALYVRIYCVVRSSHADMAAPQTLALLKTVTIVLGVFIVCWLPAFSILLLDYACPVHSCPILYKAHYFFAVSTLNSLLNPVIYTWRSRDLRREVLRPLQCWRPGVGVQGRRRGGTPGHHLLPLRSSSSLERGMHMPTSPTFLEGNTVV
GALR2 blocker = GALR2 antagonists in receptor-expressing cells, primary screen; Galanin receptor type 2 (Homo sapiens), O43603; antagonist mode; inhibition, % at 4 µM; 0.39% of 140,000 active; AID 828, 2007; in the data active = inhibition above about 27%;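 also: cells stimulated with galanin 1-16 at roughly its EC80; 0% = agonist challenge control and 100% = basal control without agonist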
S1P2 agonist = S1P2 receptor agonists, primary screen, cell-based; activation, % at 4.5 µM; Sphingosine 1-phosphate receptor 2 (Homo sapiens), O95136; S1P2-expressing cell line, agonist reporter read-out; 0.46% of 97,000 active; in the data active = activation above about 16%;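 also: 0% = vehicle low control and 100% = maximal reference agonist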
GALR2 agonist = GALR2 receptor agonists, primary screen, cell-based | activation, % (no concentration beside the values) | Galanin receptor type 2 (Homo sapiens), O43603 | AID 803, 2007 | 0.48% of 140,000 active | GALR2-expressing cells, agonist activation read-out; in the data active = activation above about 5%, passing the limit was not always enough;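 also: 0% = vehicle buffer wells and 100% = reference agonist at full effect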
* marks the source's active call; other numbers are inactive results; . = no result given; [ ] = remark or other dose. The list is not random: actives were taken first. Their share in the collection is about 1.4%.

SMILES	MT1-MMP txn act	Smad3 inh	S1P2 antag	GALR2 blocker	S1P2 agonist	GALR2 agonist
C[C@H](NC(=O)c1ccc(Cl)c(Cl)c1)c1ccc(-c2ccccc2)cc1	.	-4	.	.	.	.
CCSc1ccc(-c2nn(-c3ccccc3)cc2/C=C(/C#N)C(=O)NC)cc1	.	.	.	9	.	26*
Cc1cccc(N=c2oc3cc(O)ccc3cc2C(N)=O)c1	1.6	5	-43	-28	30*	66*
N=C1[C@H](O)[C@]2(I)c3ccccc3N3C(=N)[C@H](O)[C@@H]4c5ccccc5N1[C@@H]4[C@@H]32	.	57*	.	.	.	.
C[C@]12CC[C@H](O)C[C@@H]1CC[C@H]1[C@H]2CC[C@]2(C)[C@@H]1CC[C@H]2c1cc(C(F)(F)F)n[nH]1	.	4	.	.	.	.
Cc1cccc(Nc2nc(-c3cccs3)cs2)n1	2.3*	12	-11	8	-4	0
Nc1nonc1C(=O)NCCNCc1ccccc1OCc1ccccc1F	1.1	1	2	6	-2	-2
COc1cc2c(cc1NC(=O)C(C)OC(=O)C1CC(=O)N(Cc3ccco3)C1)oc1ccccc12 (centres undefined)	2.1*	-6	8	14	-11	-2
O=S(=O)(O)c1ccc(NN(c2c(O)ccc3ccccc23)S(=O)(=O)O)cc1	.	99*	.	.	.	.
COC(=O)Cc1c(C)c2ccc(OCC(=O)N3CCOCC3)cc2oc1=O	0.9	-6	3	-1	-3	-2
Cc1ccc(-c2oc3ccccc3c(=O)c2O)cc1	1.2	6	.	20	.	0
O=C(CSC1=NCCN1)Nc1ccccc1	.	5	.	.	.	.
CS(=O)(=O)Nc1ccc(Nc2c3ccccc3nc3ccccc23)cc1	.	58*	.	.	.	.
COc1ccccc1C(=O)Nc1nc(-c2ccc(S(=O)(=O)N3CCOCC3)cc2)cs1	0.8	5	77*	25	-7	2
CCCCOC(=O)Nc1ccc(C(C)C)cc1	2.2*	2	-14	0	0	-2
Cc1ccc(N2CC(C(N)=O)CC2=O)cc1C (centres undefined)	1	12	-6	-2	-8	-1
NC(=O)[C@H]1CCCN1Cc1ccc2c(c1)OCO2	.	6	.	.	.	.
Cc1c(Cl)cccc1NC(=O)CCC(=O)NNC(=O)c1ccco1	.	.	11	2	-4	-1
CC(C)(C)c1ccc(C(=O)NNC(=O)c2cccc(Br)c2)cc1	.	.	21	-9	23*	1
Cc1cc(/C=C2/SC(=S)N(c3cccc(Cl)c3)C2=O)c(C)n1-c1cccnc1	.	.	74*	12	-6	-2
Cc1cccn2c(=O)c3cc(C(=O)NCc4ccccc4)c(=N)n(CCCN4CCOCC4)c3nc12	1.1	2	.	.	.	.
COc1ccc2c(c1)[n+]([O-])c(/C(C)=N/NC(N)=S)c(C)[n+]2[O-]	.	66*	.	.	.	.
CC(=O)[C@H]([C@@H](c1ccccc1)N1CCOCC1)N1CCOCC1	.	17	.	.	.	.
COc1cc2c(cc1OC)-c1cc(NC3CCCCC3)nc(=O)n1CC2	1.1	0	-32	5	33*	-1
CCCOc1ccccc1C1C(C(=O)OC)=CN(C(C)C)C=C1C(=O)OC	1.1	-2	-16	-12	32*	29*
SMILES	MT1-MMP txn act	Smad3 inh	S1P2 antag	GALR2 blocker	S1P2 agonist	GALR2 agonist
CN(C)CCN1C(=O)CC[C@@]2(C)C1=CC[C@H]1[C@H]2CC[C@@]2(C)[C@H]1CC[C@]2(C)O	.	-12	.	.	.	.
Cc1cccc(C)c1OCc1nnc(SCC(=O)Nc2nccs2)n1-c1ccccc1	1.1	3	8	-7	0	6.5*
CN1CCN(c2ccccc2NC(=O)c2cc3ccccc3o2)CC1	1.3	18	4	0	-5	-1
C=CCNc1nc(-c2ccc(OC)cc2OC)cs1	2*	20	32	5	-12	-1
Cn1c(=O)cc(SCC(=O)NCC2CCCO2)c2ccc(Cl)cc21 (centres undefined)	1	50*[fluorescence artefact?]	18	12	-2	-2
O=c1c2c(nc3cc(-c4cccc(Cl)c4)[nH]n13)CCC2	2*	10	5	1	-5	-3
CNC1=C(N(C(C)=O)c2ccc(Br)cc2)C(=O)c2ccccc2C1=O	.	.	.	1	.	-1
CSCC[C@@H](C(=O)O)N(C)C	.	2	.	.	.	.
NC(CSS(=O)(=O)O)=N[C@H]1C[C@H]2CC[C@@H]1C2	.	15	.	.	.	.
Cc1ccnc(NC(=O)c2sc3ccccc3c2Cl)c1	.	.	.	4	.	-2
O=[N+]([O-])c1ccccc1N=Nc1c(O)[nH]c2ccc(S(=O)(=O)O)cc12	.	63*	.	.	.	.
CC1CCC(C(=O)O)([C@H](Br)C(=O)O)CC1 (some centres undefined)	.	0	.	.	.	.
N#CCCSC(=S)[C@@H]1CCCC1=N	.	1	.	.	.	.
CCn1c2ccccc2c2nc3cc(S(=O)(=O)N4CCOCC4)ccc3nc21	0.9	-2	-32	-19	31*	2
N=C1N(/N=C/c2ccccc2)C(=Nc2ccccc2)C(=S)N1c1ccccc1	2*	6	-4	-2	-4	-1
COC(=O)C1=CN(CCCN2CCCC2=O)C=C(C(=O)OC)C1c1ccccc1C(F)(F)F	1.1	10	-11	-4	20*	20*
Cc1ccc(C2CC(=O)c3cnc(N4CCc5ccccc5C4)nc3C2)cc1 (centres undefined)	1.1	2	3	-5	581*	-4
Nc1ccc(S(=O)(=O)c2ccc(NC(=O)c3cccnc3)cc2)cc1	.	57*	.	.	.	.
N=c1c(C(=O)NCc2ccc(F)cc2)cc2c(=O)n3ccccc3nc2n1CC1CCCO1 (centres undefined)	1.3	.	-43	-26	31*	14*
O=C(Nc1nccs1)C1CC2CCC1C2 (centres undefined)	1.2	0	5	7	-6	-3
Oc1ccc2ccccc2c1/C=N/Nc1ccccc1	.	.	.	21	.	-2
COc1ccc(NC(=O)C(CC(C)C)NC(=O)c2ccccc2C)cn1 (centres undefined)	1	0	1	-10	-3	-2
CCSc1nnc(NC(=O)C(C)(C(F)(F)F)C(F)(F)F)s1	1	1	7	5	-11	-2
COc1cc2c(cc1OC)-c1cc(NC3CCCCCCC3)nc(=O)n1CC2	1	8	-6	-15	50*	1
C=CCN1C(c2ccccc2)=CS/C1=C(\C#N)c1nnc2n1CCCCC2	1	51*	.	6	.	-1
Cc1ccc(NC(=O)CCn2c(=O)oc3ccccc32)cc1	1.3	19	-11	-9	-7	-3
COc1cc(N=C(N)N=C(N)N)c2ncccc2c1	.	-9	.	.	.	.
CC(Oc1ccccc1F)C(=O)Nc1ccc2ccccc2c1 (centres undefined)	2*	-7	-14	4	-6	-2
